Test [1] is described as follows: Quantitative High-Throughput drug screen in 47 multiple myeloma cell lines against the NCATS MIPE library collection: PE2_PLB cell viability assay (AID 1919869). Further: nearly all actives have a fitted effect of over 35% in size. In short, it runs like this: (§1)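 Cells were exposed to library compounds for 48 hours, after which ATP was measured by CellTiter-Glo. Signal was taken as median relative luminescence units.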
Test [2] is described as follows: Quantitative High-Throughput drug screen in 47 multiple myeloma cell lines against the NCATS MIPE library collection: RPMI8226_ATCC cell viability assay (AID 1919871). Further: nearly all actives have a fitted effect of over 30% in size. In a few lines:
as §1

A short description of test [3]: Quantitative High-Throughput drug screen in 47 multiple myeloma cell lines against the NCATS MIPE library collection: OPM2_DSMZ cell viability assay (AID 1919872). Further: nearly all actives have a fitted effect of over 30% in size. In a few lines:
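Myeloma cells (500 per well) were exposed to MIPE 4.0 compounds by pin transfer and incubated 48 hours at 37C, 5% CO2. Viability was read as ATP by CellTiter-Glo luminescence, normalised to DMSO (100%) and media-only (0%) wells.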

A short description of test [4]: Quantitative High-Throughput drug screen in 47 multiple myeloma cell lines against the NCATS MIPE library collection: KMS11_JCRBsus cell viability assay (AID 1919873). Further: nearly all actives have a fitted effect of over 50% in size. In short, it runs like this: as §1
A short description of test [5]: qHTS drug screen for cell cycle checkpoint inhibitors in PARPi-resistant BRCA-mutant ovarian cancer cell lines. (AID 1963452; calls by dose curve). Particulars: PEO1/OlaR viability, CellTiter-Glo luminescence, 96 h; for Z-AUC: stronger effect = lower value. In short, it runs like this: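 PEO1, PEO4 and PEO1/OlaR ovarian cancer cells, 600 per well, exposed 96 h at 37C to a dilution series. Viability read by CellTiter-Glo luminescence, normalized to DMSO and empty wells; activity summarized as Z-AUC.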

Test [6] can be described thus: Quantitative High-Throughput drug screen in 47 multiple myeloma cell lines against the NCATS MIPE library collection: PCM6_Riken cell viability assay (AID 1919870). Further: nearly all actives have a fitted effect of over 30% in size. In a few lines: as §1
Test [7] can be described thus: Quantitative High-Throughput drug screen in 47 multiple myeloma cell lines against the NCATS MIPE library collection: KMS28BM_JCRB cell viability assay (AID 1919874). Further: nearly all actives have a fitted effect of over 35% in size. In short, it runs like this: as §1
Test [8] in a line: qHTS for identification of novel therapeutic agents for treatment of microphthalmiaassociated transcription factor (MiT) renal cell carcinoma (RCC) (AID 1963991; calls by dose curve). The settings on record: CellTiter-Glo, 48 h; for z-score: stronger effect = lower value. In short, it runs like this: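 Three TFE3-fusion RCC lines (UOK109, UOK124, UOK145), 500 cells/well in complete medium, were treated with MIPE 4.0 compounds for 48 hours at 37 C. Viability was by CellTiter-Glo luminescence, normalized to DMSO (100%) and empty wells (0%); curves fitted over 11 concentrations.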

Test [9] can be described thus: qHTS profiling for inhibitors of Plasmodium falciparum proliferation (AID 504749). Further: nearly all actives have a fitted effect of over 60% in size. Particulars: P. falciparum in erythrocytes, SYBR Green DNA, 72 h. In a few lines:
(§2)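 Each compound contacts P. falciparum-infected red blood cells for 72 h at 37 C; lysis buffer (Tris, EDTA, saponin, Triton X, SYBR Green I) is added and fluorescence measured next morning; values normalized to controls.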

Another test relates to 3D7. Described as above. Particulars: P. falciparum in erythrocytes, SYBR Green DNA, 72 h; series mostly up to 28.7 µM. In short, it runs like this: as §2
In the next test the test system is 7G8. The description is as above. Particulars: P. falciparum in erythrocytes, SYBR Green DNA, 72 h; series mostly up to 28.7 µM. In a few lines:
as §2

The next test concerns AA1029. The test is described as above. The settings on record: P. falciparum in erythrocytes, SYBR Green DNA, 72 h; series mostly up to 28.7 µM. In short, it runs like this: as §2
The next test relates to AS120. Described as above. The settings on record: P. falciparum in erythrocytes, SYBR Green DNA, 72 h; series mostly up to 28.7 µM. In a few lines:
as §2

The next test has as its system ATS189. The test is described as above. Particulars: P. falciparum in erythrocytes, SYBR Green DNA, 72 h; series mostly up to 28.7 µM. In short, it runs like this:
as §2

For another test, the system named is ATS95. The description is as above. The settings on record: P. falciparum in erythrocytes, SYBR Green DNA, 72 h; series mostly up to 28.7 µM. In a few lines:
as §2

A further test relates to C2A. The description is as above. The settings on record: P. falciparum in erythrocytes, SYBR Green DNA, 72 h; series mostly up to 28.7 µM. In a few lines:
as §2

The test system of another test is CP185. Described as above. The settings on record: P. falciparum in erythrocytes, SYBR Green DNA, 72 h; series mostly up to 28.7 µM. In a few lines:
as §2

Another test has as its system CP191. Described as above. The settings on record: P. falciparum in erythrocytes, SYBR Green DNA, 72 h; series mostly up to 28.7 µM. In a few lines: as §2
A further test has as its system CP192. The description is as above. The settings on record: P. falciparum in erythrocytes, SYBR Green DNA, 72 h; series mostly up to 28.7 µM. In short, it runs like this: as §2
The subject of another test is CP194. Described as above. Particulars: P. falciparum in erythrocytes, SYBR Green DNA, 72 h; series mostly up to 28.7 µM. In a few lines: as §2
The mark [10] stands for this setting: measured here: PEO1 parental Z-AUC.
[11] abbreviates: TFE3-RCC UOK109 viability, measured here: UOK109 Z-AUC.
[12] abbreviates: TFE3-RCC viability, measured here: UOK124 Z-AUC.
Where [13] appears, read: TFE3-RCC viability, measured here: UOK145 Z-AUC.

The record followed here is PubChem BioAssay (NCATS).

Each structure is given as a SMILES string. Results filed as inconclusive are left out. The source made the active and inactive calls. Unless noted, the call rests on the fitted dose curve; in most records, active means well fitted curve in the direction sought with a large enough effect; inconclusive means small, poorly fitted or top-dose-only effect, or another doubt; inactive means no such curve, though single readings can be large; an effect the other way counts as inactive or inconclusive.
Potency means the concentration at half of the fitted maximal effect.

Turning to `COc1ccc(C(=O)CC2(O)C(=O)Nc3c(Cl)ccc(Cl)c32)cc1` (centres undefined), the Potency in [1] is 4.18 µM (active); in test [2], 2.64 µM (active); in test [3], 9.35 µM (active); in test [4] it was 1.32 µM (active). Moreover, the Z-AUC in [5] is -0.119 (inactive); in [5] (setting [10]), -0.455; in test [5] (measured here: PEO4 Z-AUC) it was -0.085.

As for `COc1cc2c(Oc3ccc4[nH]c(C)cc4c3F)ncnc2cc1OCCCN1CCCC1`, the Potency in test [1] was 13.2 µM (active); in [6] it was 2.35 µM (active); in test [4], 2.96 µM (active); in test [7], 16.6 µM (active). The Z-AUC in test [5] was -0.035 (inactive); in [5] (setting [10]), 0.995; in test [5] (measured here: PEO4 Z-AUC), 0.0837.

Turning to `C=CC(=O)Nc1cccc(Oc2nc(Nc3ccc(N4CCN(C)CC4)cc3OC)ncc2Cl)c1`, the Potency was 0.526 µM (active) in [1], 7.43 µM (active) in test [6] and 13.2 µM (active) in test [4]. The Z-AUC is -0.915 (inactive) in [5], -0.879 in test [5] (setting [10]) and -0.954 in [5] (measured here: PEO4 Z-AUC).

For `Cc1cccc(C=NNc2cc(N3CCOCC3)nc(OCCc3ccccn3)n2)c1`, the Potency in [1] is 18.7 µM (active); in test [2], 18.7 µM (active); in test [4], 2.64 µM (active); in [8] (TFE3-RCC UOK109 viability, active = Z-AUC below -0.8 in all three lines), 0.118 µM (active). Moreover, the z-score was -0.897 in [8] (setting [11]), -1.42 in test [8] (setting [12]) and -0.962 in [8] (setting [13]).

As for `NCC(=O)Nc1ccc(-n2nc(C(F)(F)F)cc2-c2ccc3c(ccc4ccccc43)c2)cc1`, the Potency in test [1] and in test [6] was 20.9 µM (active) throughout. Besides, the Z-AUC in [5] was 0.362 (inactive); in test [5] (setting [10]), -0.764; in [5] (measured here: PEO4 Z-AUC), -0.389.

For the molecule `CN(C)CC(C)(C)CNc1nn2c(-c3ccccc3)nnc2cc1C1CCC1`, the Potency in test [1] was 11.8 µM (active). The Potency result in test [2], in [3] and in test [4] was “inactive” in each case. Also, the Z-AUC in test [5] is 0.384 (inactive); in [5] (setting [10]), 0.768; in test [5] (measured here: PEO4 Z-AUC), 0.988.

`COc1cc(-c2nn(C3CCC(N4CCN(C(C)=O)CC4)CC3)c3ncnc(N)c23)ccc1NC(=O)c1cc2ccccc2n1C` (centres undefined): the Potency is 2.96 µM (active) in [1], 18.7 µM (active) in test [2], 4.18 µM (active) in test [4] and 3.32 µM (active) in [7]. Also, the Z-AUC was -1.39 (inactive) in test [5], 0.075 in [5] (setting [10]) and -0.0545 in test [5] (measured here: PEO4 Z-AUC).

Turning to `COC(=O)C[C@](O)(CCCC(C)(C)O)C(=O)O[C@@H]1C(OC)=C[C@]23CCCN2CCc2cc4c(cc2[C@H]13)OCO4`, the Potency in [1] is 20.9 µM (active); in test [4], 29.6 µM (active); in [5], 0.436 µM (active); in test [9] (parasite line A), 0.0251 µM (active); in [9] (parasite line B), 0.0251 µM (active); in the test on 3D7 it was 0.0251 µM (active). Also, the Potency with 7G8 is 0.0112 µM (active); in the test on AA1029, 0.0251 µM (active); in the test with AS120, 0.0158 µM (active); in the test on ATS189, 0.0316 µM (active); in the test with ATS95, 0.0282 µM (active); in the test with C2A it was 0.0224 µM (active). In addition, the Potency in the test with CP185 was 0.0355 µM (active); in the test with CP191, 0.0282 µM (active); in the test on CP192, 0.0269 µM (active); in the test on CP194, 0.0379 µM (active). The Potency entry in test [2] and in [3] was “inactive” throughout. Further, the Z-AUC in [5] (setting [10]) was -2.08; in test [5] (measured here: PEO4 Z-AUC), -2.6. Besides, the z-score in test [8] (setting [11]) was found to be 0.959; in test [8] (setting [12]) it was 0.544; in test [8] (setting [13]), 0.67.
